# Test results taken from paper PMC13494018.
# A number with no mark means an inactive call. No rule for the calls is given here.
# B1: design_599_7ce25d4d-e004-4b84-a16f-baf856d943ab_1823_dldesign_0_cycle1_af2pred (protein)
# chain: NISEENKKLAAAEQAKFTAEAAIKKVKATTPEEAKKVAEEAIKRLEKLGKVGEEAAKVAKEEIAKLKATAEKVAA
# B2: design_599_7ce25d4d-e004-4b84-a16f-baf856d943ab_1912_dldesign_0_cycle1_af2pred (protein)
# chain: MEKLKELLEKTKELAKKGVEYAKKGDEEKARKYMLEARKYAEEAKKLDPEAGKEAAKIIQEAYEEMAEARFEVN
# B3: design_599_7ce25d4d-e004-4b84-a16f-baf856d943ab_1925_dldesign_0_cycle1_af2pred (protein)
# chain: AQAVLDEAKKAADKAIALANQAIALAKTDLAAGKAKMEEALEELTEADYLADKAAKAGATEEAKKVRDKAKAAIDAARATIKAA
# B4: design_599_7ce25d4d-e004-4b84-a16f-baf856d943ab_1942_dldesign_0_cycle1_af2pred (protein)
# chain: KEEIKKIAEEAIEKAENAKTKEQAAEAAKLAAEALKKVGAEKAAKRAEEVAKKAKEGSDSEVPELSKETLILAEQVLFAV
# B5: design_599_7ce25d4d-e004-4b84-a16f-baf856d943ab_1969_dldesign_0_cycle1_af2pred (protein)
# chain: MKVEEEVKKTKKVAEEAIKRAEEERKKASPELKEETEEVIKKAKEYMEKAEKAVKEGDYEKAKEYAKKMATYASELIALVNAIKH
# B6: design_599_7ce25d4d-e004-4b84-a16f-baf856d943ab_2004_dldesign_0_cycle1_af2pred (protein)
# chain: DARKKAAELFKEAGKLATEAAKASPEEGKKLAEEAVAKVKEAAKVLGRERIGENFIKQIVAGRKSREIAGYQLEARADAIAA
# B7: design_599_7ce25d4d-e004-4b84-a16f-baf856d943ab_2014_dldesign_0_cycle1_af2pred (protein)
# chain: AELKAKAAIARVEFQAENIIEAGKKNGKEAEKIVKAAEETVKKAKEEIEKDPERAWEIAEKYIRELQEKARELIEKA
# B8: design_599_7ce25d4d-e004-4b84-a16f-baf856d943ab_2019_dldesign_0_cycle1_af2pred (protein)
# chain: GEELREKLLKEAEEAVKAAAADVPEMKDRLLAQMEKAKAAPLSKAPTELARLGSLLMAAAFATGSKTAEEAAEIAADAALKLK
# B9: design_599_7ce25d4d-e004-4b84-a16f-baf856d943ab_2060_dldesign_0_cycle1_af2pred (protein)
# chain: SSLDKKIAEEALKTAREGRKKVEELVKAGKYEEALALAKELREKMLKVYEELVKEGGTIEGIQAAFSAAMLMESAESYAKTKLEAAK
# B10: design_599_7ce25d4d-e004-4b84-a16f-baf856d943ab_2071_dldesign_0_cycle1_af2pred (protein)
# chain: GKAKEIAKKGAEELGKALGEEAKVDADIAAEQAEMQPTPELMAEAFKRGAKRIGEKTGKLEKAEEVAKKTVKAIKE
# B11: design_599_7ce25d4d-e004-4b84-a16f-baf856d943ab_2233_dldesign_0_cycle1_af2pred (protein)
# chain: SLVANIGQDIRSEAIAKAKLGGAEGAKEGAELAREAAVAFRKLGEASTPELKELAEKAAEIMERVSERLEEEAKRKAA
# B12: design_599_7ce25d4d-e004-4b84-a16f-baf856d943ab_2320_dldesign_0_cycle1_af2pred (protein)
# chain: SVKSRAESAYVTAAARHAKEKAAADPAYAELYGKVLFGFYDTLDDPSAAEETYALDPELAPKLLEEMEKVGKAAADAELAK
# B13: design_600_24101276-ad9d-4944-b73e-53bb160363ad_105_dldesign_0_cycle1_af2pred (protein)
# chain: GEEEEKKKKAVEKAKKALEQTKKAADKGTALDPSAKPEFDKIVKEAEKELKKAEEGDAETAKKAAKEAIEEAHKAYELRAEVEAKAIR
# B14: design_600_24101276-ad9d-4944-b73e-53bb160363ad_124_dldesign_0_cycle1_af2pred (protein)
# chain: NEMKKKAEELQKKARKLREVVKKGPKDAAEAKKAAEEAKKVAEEAEKAIEEDPSADPKTIAKLQRAAFSAEAAAKQLEKWL
# B15: design_600_24101276-ad9d-4944-b73e-53bb160363ad_146_dldesign_0_cycle1_af2pred (protein)
# chain: SKIYKLYGELTVEILKEKAEEAVELAKEGKAEEAKKYLKEAYERAKARAERLKEIDPEAGKEALKAVEKTYKEYEKELEKAIKEN
# B16: design_600_24101276-ad9d-4944-b73e-53bb160363ad_358_dldesign_0_cycle1_af2pred (protein)
# chain: DALAAGIVAAMREDPARGAAAARNAALQYEDDPAAYEAVKAAALAAAAADPAVAAALAAAFDAAAKEVSA
# B17: design_600_24101276-ad9d-4944-b73e-53bb160363ad_413_dldesign_0_cycle1_af2pred (protein)
# chain: ITPEEAKKLMENIAEAAKDMATWNPAAAETIAKSATKRMESIGKKAGIEEEAKKYSEEVKKFAKEVKEKS
# B18: design_600_24101276-ad9d-4944-b73e-53bb160363ad_551_dldesign_0_cycle1_af2pred (protein)
# chain: GSSAANALADAQRKALKELQAVGKEAEKVSPEAAKKAAEYRDKLLDGETVEEVEAVKEEGLKEVTAMIEKAKAA
# B19: design_600_24101276-ad9d-4944-b73e-53bb160363ad_591_dldesign_0_cycle1_af2pred (protein)
# chain: AEAEYKKAKELLKKAKEALKKNPEEALKLAKEAVEAAKKAAEADPSLAPELGKYAQEALQIISEARFKIS
# B20: design_600_24101276-ad9d-4944-b73e-53bb160363ad_768_dldesign_0_cycle1_af2pred (protein)
# chain: AEDLKKAIEKIKKEVGEEAAKLVGEALKAKQAAADDPSLAETQLKKVEELEKEAKKLDPKAAKLVSKIKKVVKRMVEN
# B21: design_600_24101276-ad9d-4944-b73e-53bb160363ad_769_dldesign_0_cycle1_af2pred (protein)
# chain: NEELIKFKAKAYSTAYSTAHTVAAAEKIAKTGTPEEAAKAKAAAAKALARLKEVGKEAKKKGPEYAKAFEEAAKEGEKVLKELLA
# B22: design_600_24101276-ad9d-4944-b73e-53bb160363ad_894_dldesign_0_cycle1_af2pred (protein)
# chain: MTVEEYLKQAKEAGEEAIKILKETAKKDPSSKDVADMLIKAVETTLKEGSEKAKKEGAEKAKQLLEKMKLGLRTAKRLLENVERSE
# B23: design_600_24101276-ad9d-4944-b73e-53bb160363ad_953_dldesign_0_cycle1_af2pred (protein)
# chain: DAKKAAADALVATAAAEDPSLKPLAQEVADKAIASEDGLKAAKEGMTALAKKYPEYAKAFAAAMQAFYETYNEAEFKKKKA
# B24: design_600_24101276-ad9d-4944-b73e-53bb160363ad_984_dldesign_0_cycle1_af2pred (protein)
# chain: AKEEDLKKAEEELKKFAEEAAKELKEAGAKKQDIESTKEYGEHRAEAVVTTSKKKGLSPEELKKLVKEAKERIKKYKENKL
# B25: design_600_24101276-ad9d-4944-b73e-53bb160363ad_1012_dldesign_0_cycle1_af2pred (protein)
# chain: VEELVKKAAEKKEKAVELIDEGKLEEAEKEAEELKKLAEEIKKKDPKLGEEALKGARALKRLIKEAKEAEEK
# B26: design_600_24101276-ad9d-4944-b73e-53bb160363ad_1035_dldesign_0_cycle1_af2pred (protein)
# chain: EKLEEAEKERDKAVDKLAALVAKALGPEAGAKARAAAKKGLAALKAVVAEAAKTSGLTAELAKALHEVYQATAEAELLKKK
# B27: design_600_24101276-ad9d-4944-b73e-53bb160363ad_1044_dldesign_0_cycle1_af2pred (protein)
# chain: MTPEERKALALKEQAEHTAKAGKKLGAKDPEAALKAAERLKKLAERAKKTGTEEGKEAAKLAEEYAKELEKLAKKAKE
# B28: design_600_24101276-ad9d-4944-b73e-53bb160363ad_1126_dldesign_0_cycle1_af2pred (protein)
# chain: SEEAKKLLEELKKAAEEAIAKAKELEKEDPAKAAEYAKKALKELRAKGKEIAELDPAFAPEAGAEVQKVQEYRAEAEAKALRKK
# B29: design_600_24101276-ad9d-4944-b73e-53bb160363ad_1181_dldesign_0_cycle1_af2pred (protein)
# chain: AAEEEIKKAITEAKDAALDSAYIAAKDPSKAAEAEAAYNAALGKLEEALKVLDEETRKKAIQSVKNIRDSTYEASKKSLKS
# B30: design_600_24101276-ad9d-4944-b73e-53bb160363ad_1218_dldesign_0_cycle1_af2pred (protein)
# chain: DEEKKKKAAEALDKAAELAKKAAEDEKYLPEALKALKETAKLAGEALGAEAAHAILEARAVVKAKGKEGAKEAAEVLEELRKKVR
# B31: design_600_24101276-ad9d-4944-b73e-53bb160363ad_1238_dldesign_0_cycle1_af2pred (protein)
# chain: AVKEQAKALAEAGLKADVETAKKYAAAAVLLAFDSSDTEDVKYAAELLKKAAKEATDPEKKEAFERAARVVERAAEDMRKAEER
# B32: design_600_24101276-ad9d-4944-b73e-53bb160363ad_1283_dldesign_0_cycle1_af2pred (protein)
# chain: EEEKKEIAKKTEEYYKELLKVAKEVAAKDPSKKPELAKLTDEAAQYVAEAKAGLNPEEALEKVKKLLEEAKKIA
# B33: design_600_24101276-ad9d-4944-b73e-53bb160363ad_1344_dldesign_0_cycle1_af2pred (protein)
# chain: SFKKEAAIESSKELLDQAVAAAKADPARATEIAKTGLKKATERAKKAGEEAYKTVKEYGEKLLAEVEAAAKAAA
# B34: design_600_24101276-ad9d-4944-b73e-53bb160363ad_1404_dldesign_0_cycle1_af2pred (protein)
# chain: SLKEEIKNKEKSGKNNVEAAKMAAEEGDITFAKSAIAAAKKAIEQLKELAKKATPEVAKEGKEAAEKLEKEREEAEKLLKKKEA
# B35: design_600_24101276-ad9d-4944-b73e-53bb160363ad_1440_dldesign_0_cycle1_af2pred (protein)
# chain: SEKVKKDSEAIRKLVKAVKEAGKAAKAAAKAAPEVAAVAEAAQKASAQLVFEALDEENIEEAAKKAEEAIKAAAEAVKAAAKAAK
# B36: design_600_24101276-ad9d-4944-b73e-53bb160363ad_1497_dldesign_0_cycle1_af2pred (protein)
# chain: DEAHKRAKALYEEDRALQKELRKKAKEAKEMAKEFADDPVWKAKAEEASKLNLQALFDPENKETREKGEKTYEEVYKKYKELKKKK
# B37: design_600_24101276-ad9d-4944-b73e-53bb160363ad_1688_dldesign_0_cycle1_af2pred (protein)
# chain: GLKEEGKKKIKEIKELAKKALENPEKAEEYVKKARELAKEVAEKLPELGKEAAEAAQEALENRAEGKAKLAREK
# B38: design_600_24101276-ad9d-4944-b73e-53bb160363ad_1735_dldesign_0_cycle1_af2pred (protein)
# chain: SEEEEKLREENRKIAEKERNAHVAKAAAKLVEKATPEEAVAILEKAAKAASDTEFFLALAKKVKAEGKKGVKEAVKALKKRAKEL
# Biological target: VTCN1, Q7Z7D3
# Sequence (Q7Z7D3 whole entry): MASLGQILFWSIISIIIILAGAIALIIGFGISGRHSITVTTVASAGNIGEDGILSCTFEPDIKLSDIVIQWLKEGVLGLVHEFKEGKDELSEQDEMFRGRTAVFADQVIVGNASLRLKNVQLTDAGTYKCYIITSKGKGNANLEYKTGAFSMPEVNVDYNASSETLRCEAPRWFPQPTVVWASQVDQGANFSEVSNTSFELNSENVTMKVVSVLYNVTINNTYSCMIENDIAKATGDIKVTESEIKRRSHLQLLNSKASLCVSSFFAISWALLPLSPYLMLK
row,Binder,binding in a display sort
1,B1,not found
2,B2,not found
3,B3,not found
4,B4,not found
5,B5,not found
6,B6,not found
7,B7,not found
8,B8,not found
9,B9,not found
10,B10,not found
11,B11,not found
12,B12,not found
13,B13,not found
14,B14,not found
15,B15,not found
16,B16,not found
17,B17,not found
18,B18,not found
19,B19,not found

row,Binder,binding in a display sort
1,B20,not found
2,B21,not found
3,B22,not found
4,B23,not found
5,B24,not found
6,B25,not found
7,B26,binds (active)
8,B27,not found
9,B28,not found
10,B29,not found
11,B30,not found
12,B31,not found
13,B32,not found
14,B33,not found
15,B34,not found
16,B35,not found
17,B36,not found
18,B37,not found
19,B38,not found
